Data: the supplement of paper PMC8371130
Counter-ions that a name gives are not always drawn.

System: HL-1
Assay: relative cell viability (CellTiter-Glo) vs DMSO control (% of DMSO control); higher = more viable cells
Procedure, shortened: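 Cell viability was determined from CellTiter-Glo luminescence, expressed relative to vehicle-treated control cells. The cells were HL-1 mouse atrial cardiomyocytes, plated at 1000 cells per well in 384-well plates with compounds at 40, 200, 1000 or 5000 nM in 0.01% DMSO. One day after plating, they underwent 48 h of hypoxia (1% O2) in a hypoxic workstation followed by 24 h of reoxygenation in a normal incubator, or were kept in normoxia for an equal time.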

[1] = oxygen condition: hypoxia 48 h (1% O2) + reoxygenation 24 h, 40 nM
[2] = oxygen condition: hypoxia 48 h (1% O2) + reoxygenation 24 h, 200 nM
[3] = oxygen condition: hypoxia 48 h (1% O2) + reoxygenation 24 h, 1000 nM
[4] = oxygen condition: hypoxia 48 h (1% O2) + reoxygenation 24 h, 5000 nM
[5] = oxygen condition: normoxia 72 h, 40 nM
[6] = oxygen condition: normoxia 72 h, 200 nM
[7] = oxygen condition: normoxia 72 h, 1000 nM
[8] = oxygen condition: normoxia 72 h, 5000 nM

Compound | relative cell viability [1] | relative cell viability [2] | relative cell viability [3] | relative cell viability [4] | relative cell viability [5] | relative cell viability [6] | relative cell viability [7] | relative cell viability [8]
Cn1c(CCCC(=O)O)nc2cc(N(CCCl)CCCl)ccc21 [Bendamustine HCL] | 111 | 111 | 108 | 110 | 114 | 114 | 110 | 111
CNCC(=O)c1ccc(O)c(O)c1 [Adrenalone HCl] | 97.4 | 101 | 106 | 108 | 99.1 | 105 | 99.6 | 107
CC(=O)O[C@H]1C[C@@H]2CC[C@@H]3[C@H](CC[C@@]4(C)[C@H]3C[C@H]([N+]3(C)CCCCC3)[C@@H]4OC(C)=O)[C@@]2(C)C[C@@H]1[N+]1(C)CCCCC1 [Pancuronium] | 103 | 101 | 102 | 109 | 101 | 105 | 108 | 101
C=CC[C@]1(O)CC[C@H]2[C@@H]3CCC4=CC(=O)CCC4=C3C=C[C@@]21C [Altrenogest] | 105 | 110 | 106 | 108 | 104 | 107 | 102 | 105
COc1ccc(OC)c(C(O)C(C)N)c1 (centres undefined) [Methoxamine HCl] | 107 | 102 | 101 | 102 | 102 | 105 | 80.9 | 123
O=C1CC[C@@]2(O)[C@H]3Cc4ccc(O)c5c4[C@@]2(CCN3CC2CC2)[C@H]1O5 [Naltrexone HCl] | 102 | 106 | 99.6 | 108 | 107 | 106 | 113 | 110
C[C@]12CC[C@H]3[C@@H](CC[C@@]45O[C@@H]4C(O)=C(C#N)C[C@]35C)[C@@H]1CC[C@@H]2O [Trilostane] | 101 | 104 | 108 | 107 | 113 | 116 | 102 | 108
CNC(=O)Oc1ccc2c(c1)[C@]1(C)CCN(C)[C@@H]1N2C [Physostigmine Salicylate] | 89.5 | 84.3 | 69.5 | 41.9 | 84.3 | 84.1 | 64.7 | 48.8
C[C@]12C/C(=C/O)C(=O)C[C@@H]1CC[C@@H]1[C@@H]2CC[C@@]2(C)[C@H]1CC[C@]2(C)O [Oxymetholone] | 104 | 104 | 104 | 114 | 104 | 102 | 105 | 115
COc1ccc(C(CN(C)C)C2(O)CCCCC2)cc1 (centres undefined) [Venlafaxine] | 97.2 | 96.1 | 101 | 102 | 102 | 96.1 | 99.5 | 108
C[C@]12CCC(=O)C=C1C=C[C@@H]1[C@@H]2CC[C@@]2(C)[C@H]1CC[C@@]2(O)CCC(=O)O [Potassium Canrenoate] | 100 | 96.7 | 97.6 | 103 | 101 | 98.6 | 94.2 | 108
COc1ccc(C(=O)N2CCCC2=O)cc1 [Aniracetam] | 106 | 111 | 110 | 113 | 101 | 104 | 111 | 116
CC(C)NCC(O)c1ccccc1Cl (centres undefined) [Clorprenaline HCL] | 104 | 102 | 106 | 117 | 105 | 102 | 103 | 108
CN1c2ccccc2C(NCCCCCCC(=O)O)c2ccc(Cl)cc2S1(=O)=O (centres undefined) [Tianeptine sodium] | 106 | 105 | 108 | 106 | 98.8 | 103 | 104 | 110
CN1[C@@H]2CC(O)C[C@H]1[C@@H]1O[C@@H]12 (some centres undefined) [Scopine] | 98.4 | 101 | 100 | 105 | 94.7 | 99.2 | 96.5 | 105
CC(C)N(CCNC(=O)CN1CCCC1=O)C(C)C [Pramiracetam] | 104 | 103 | 106 | 112 | 98.6 | 104 | 107 | 111
Cc1cccc(C)c1NC1=NCCCS1 [Xylazine HCl] | 99.5 | 101 | 103 | 107 | 106 | 98.1 | 102 | 105
O=c1[nH]c2ccccc2n1CCCN1CCC(n2c(=O)[nH]c3cc(Cl)ccc32)CC1 [Domperidone] | 104 | 105 | 102 | 109 | 100 | 98.5 | 101 | 113
CC[N+]1(C)CCCC(OC(=O)C(O)(c2ccccc2)c2ccccc2)C1 (centres undefined) [Pipenzolate Bromide] | 101 | 98.3 | 102 | 105 | 100 | 111 | 101 | 116
CC[C@@]1(O)C(=O)OCc2c1cc1n(c2=O)Cc2cc3ccccc3nc2-1 [Camptothecin] | 104 | 103 | 93.9 | 37.7 | 104 | 105 | 89.7 | 35.6
C[N+]1(C)[C@@H]2C[C@@H](OC(=O)[C@H](CO)c3ccccc3)C[C@H]1[C@@H]1O[C@@H]12 [Methscopolamine] | 99.5 | 101 | 100 | 106 | 97.5 | 101 | 101 | 101
C=CCN1CC[C@]23c4c5ccc(O)c4O[C@H]2C(=O)CC[C@@]3(O)[C@H]1C5 [Naloxone HCl] | 109 | 103 | 104 | 117 | 104 | 104 | 109 | 113
CC(O)(CS(=O)(=O)c1ccc(F)cc1)C(=O)Nc1ccc(C#N)c(C(F)(F)F)c1 (centres undefined) [Bicalutamide] | 106 | 107 | 107 | 104 | 106 | 111 | 110 | 107
CNC1CC(N)C(O)C(OC2OC(CO)C(O)C3OC4(OC(C(N)CO)C(O)C(O)C4O)OC23)C1O (centres undefined) [Hygromycin B] | 108 | 102 | 107 | 110 | 104 | 106 | 110 | 106
Cc1cccc(C)c1NC(=O)CN1CCCC1=O [Nefiracetam] | 101 | 99.1 | 102 | 104 | 101 | 97.1 | 105 | 101
Cc1cccc(Cc2c[nH]cn2)c1C [Detomidine HCl] | 100 | 94.5 | 101 | 103 | 92.9 | 88.2 | 98.6 | 113
CCC(COC(=O)c1cc(OC)c(OC)c(OC)c1)(c1ccccc1)N(C)C (centres undefined) [Trimebutine] | 104 | 95.7 | 100 | 103 | 98.5 | 98.1 | 101 | 104
NCCc1c[nH]c2ccc(O)cc12 [Serotonin HCl] | 102 | 96.6 | 99.8 | 107 | 101 | 101 | 100 | 113
